In PubChem BioAssay AID1851 (National Center for Advancing Translational Sciences (NCATS), 2009):
Values joined by “and” are separate entries in the source; they are usually repeats but may differ in a detail not shown here. Equal entries are not always repeated. About 2,600 (16%) of roughly 16,000 compounds were called active. Inconclusive results (about 20%) are left out. Calls follow the shape of the dose curve; as a rule, active = well fitted curve in the direction sought with a large enough effect; inconclusive = small, poorly fitted or top-dose-only effect, or effect the other way; inactive = no such curve, though single readings can be large or run the other way. Not all results are given here.

The molecules below were run against Cytochrome P450 2D6 (Homo sapiens) (UniProt P10635) (assay: Cytochrome panel assay with activity outcomes). Settings: recombinant CYP, pro-luciferin dealkylation, luminescence, p450-cyp2d6; series mostly up to 57.1 µM.
% is scaled to controls: 0 for no effect and ±100 for the full control effect.

Chain of Cytochrome P450 2D6 (Homo sapiens) (P10635 whole entry, looked up): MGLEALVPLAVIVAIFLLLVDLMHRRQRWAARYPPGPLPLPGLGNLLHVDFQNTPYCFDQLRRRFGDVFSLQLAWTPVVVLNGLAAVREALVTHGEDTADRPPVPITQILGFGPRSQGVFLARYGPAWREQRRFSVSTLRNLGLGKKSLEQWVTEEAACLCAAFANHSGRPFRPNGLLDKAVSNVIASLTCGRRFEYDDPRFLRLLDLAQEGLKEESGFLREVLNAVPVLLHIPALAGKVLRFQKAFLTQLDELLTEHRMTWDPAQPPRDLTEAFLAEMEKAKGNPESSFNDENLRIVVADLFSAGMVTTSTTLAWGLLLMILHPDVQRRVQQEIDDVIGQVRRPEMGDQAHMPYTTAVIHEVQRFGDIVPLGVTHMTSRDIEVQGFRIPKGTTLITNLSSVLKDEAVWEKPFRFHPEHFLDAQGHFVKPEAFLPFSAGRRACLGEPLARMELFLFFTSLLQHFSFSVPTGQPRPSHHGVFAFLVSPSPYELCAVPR

Question: For `Cc1c(C#N)c(=O)oc2ccc3ccccc3c12`, which AC50 is on record?
Answer: inactive

Question: For `Cn1cccc1C(=O)N1CCC2(CC1)CN(c1ccccn1)C2`, which AC50 is on record?
Answer: inactive

Question: How did the AC50 turn out when `CC(=O)NCCNc1ncnc2ccc(-c3ccccc3C)cc12` was run?
Answer: 20 µM (active)

Question: With `CN1CCN(c2ncc3nc(CCc4ccccc4)c(=O)n(C)c3n2)CC1` as the molecule, how does the AC50 read?
Answer: inactive

Question: With `CS(=O)(=O)N1CCC2(CCN(C(=O)Nc3cccc(C#N)c3)CC2)CC1` as the molecule, how does the AC50 read?
Answer: inactive

Question: How did the AC50 turn out when `CCCn1nc(Oc2nc(NCC)nc(NC(C)C)n2)ccc1=O` was run?
Answer: inactive

Question: `O=C(Nc1ccc(Cl)cc1)NC1CCCCC1` was tested. Which AC50 did it give?
Answer: inactive

Question: `CN1[C@@H]2CC[C@H]1CC(OC(c1ccccc1)c1ccccc1)C2` (stereo not given in full) was tested. Which AC50 did it give?
Answer: 2 µM (active) and 1.26 µM (active)

Question: How did the AC50 turn out when `CC(=O)N1CCC2(CC1)CN(C(=O)Nc1cccc(C#N)c1)C2` was run?
Answer: inactive

Question: For `Cc1ccc(OC(=O)c2oc3ccc(F)cc3c2C)c(C)c1`, which AC50 is on record?
Answer: inactive

Question: `CC(C)=CCC1=C(OCC(=O)O)C(=O)c2ccccc2C1=O` was tested. Which AC50 did it give?
Answer: 3.16 µM (active)

Question: How did the AC50 turn out when `CC(NC(=O)CN1CCCC1)C12CC3CC(CC(C3)C1)C2` (stereo not given) was run?
Answer: inactive

Question: With `CC(C)=CC(=O)OCC(=O)Nc1ncc(Cl)c(C)c1Cl` as the molecule, how does the AC50 read?
Answer: inactive

Question: `Cc1cccc(NC2=NC(=S)N(c3ccc(C(=O)O)cc3)C23CCCCC3)c1` was tested. Which AC50 did it give?
Answer: inactive

Question: With `N#C/C(=C\Nc1ccccn1)C(=O)C1CC1` as the molecule, how does the activity, negative = inhibition read?
Answer: 5.79% [at 11.4 µM] (inactive)

Question: Which AC50 does the source give for `C[C@@H]1[C@H]2CC[C@@H]3[C@@H]4CC=C5C[C@@H](N(C)C)CC[C@]5(C)[C@@H]4CC[C@@]32CN1C` here?
Answer: inactive

Question: How did the AC50 turn out when `C=CC[C@H](N)C(=O)O` was run?
Answer: inactive

Question: `Cc1ccc(C2C3=C(CCCC3=O)Nc3nc(SCC(=O)NCc4ccco4)[nH]c(=O)c32)cc1` (stereo not given) was tested. Which AC50 did it give?
Answer: inactive

Question: With `O=C(Nc1ncc(Cc2cc(Cl)ccc2Cl)s1)c1ccc([N+](=O)[O-])cc1` as the molecule, how does the AC50 read?
Answer: inactive

Question: How did the AC50 turn out when `CNC(=O)NC(=S)NC(=O)c1ccc(OC)cc1` was run?
Answer: inactive

Question: With `COc1ncc2nc(-c3ccccc3)c(=O)n(-c3ccccc3)c2n1` as the molecule, how does the AC50 read?
Answer: inactive

Question: How did the AC50 turn out when `O=C1C(=O)N(Cc2ccc(Cl)c(Cl)c2)c2ccccc21` was run?
Answer: 3.98 µM (active)

Question: How did the AC50 turn out when `COc1ccc(NC(=O)CSc2nnc(Cc3cccn3C)n2CCc2ccccc2)c(OC)c1` was run?
Answer: 3.98 µM (active)

Question: Which AC50 does the source give for `CC(=O)NCCNc1ncncc1-c1ccccc1C` here?
Answer: inactive

Question: For `CCCC(=O)n1nc(-c2cccnc2)nc1N`, which AC50 is on record?
Answer: inactive

Question: With `COc1cccc(Nc2ncc3nc(CCc4ccccc4)c(=O)n(CCC#N)c3n2)c1` as the molecule, how does the AC50 read?
Answer: inactive

Question: For `O=C(Nc1nnc(C2CC2)s1)c1cc(S(=O)(=O)N2CCN(c3ccccc3)CC2)ccc1Cl`, which AC50 is on record?
Answer: inactive

Question: With `CCNc1ncc2nc(C)c(=O)n(CCc3ccccc3)c2n1` as the molecule, how does the AC50 read?
Answer: inactive

Question: For `O=C(Nc1cc2ccccc2oc1=O)C1CCCCC1`, which AC50 is on record?
Answer: inactive

Question: Which AC50 does the source give for `O=C(N[C@@H](c1ccccc1)[C@@H]1C[C@H]1C(=O)O)OCc1ccccc1` here?
Answer: inactive
